# Source: PubChem (National Center for Advancing Translational Sciences (NCATS))
# CCT chaperon mod: modulators of cytosolic chaperonin (CCT/TRiC) activity; purified chaperonin ATPase assay, HTRF ADP detection, 30 min; activity change, % (concentration not given with the values), hits read low; hit rate 0.3% among 360,000; in the data active = activity change below about -30%
#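 TRiC (40 or 20 nM final, by batch activity) in 30 mM Tris pH 7.4, 100 mM KCl, 5 mM MgCl2, 1 mM DTT was treated with compound at 76 uM single dose, then 10 uM ATP, 30 min at 37 °C. ADP was read by HTRF Transcreener.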
# G9a inh: blocks human histone lysine methyltransferase G9a; G9a H3K9 monomethylation, AlphaScreen, 2 h; AID 504332; hit rate 8.8% among 350,000; Q96KQ7; Potency, µM (titrated, usually from 102 µM), hits mostly inhibitors; also: nearly all actives have a fitted effect of over 75% in size
# Target sequence (Q96KQ7 913-1193 limits assumed): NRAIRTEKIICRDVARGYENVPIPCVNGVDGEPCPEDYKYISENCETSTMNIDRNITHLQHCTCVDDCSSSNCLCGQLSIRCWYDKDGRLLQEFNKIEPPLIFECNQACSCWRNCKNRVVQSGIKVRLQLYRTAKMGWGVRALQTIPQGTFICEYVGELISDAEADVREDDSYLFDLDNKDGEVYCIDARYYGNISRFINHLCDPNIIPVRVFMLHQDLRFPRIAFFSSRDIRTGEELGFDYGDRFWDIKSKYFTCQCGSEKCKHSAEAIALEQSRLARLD
#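 Readings reflect AlphaScreen signal from monomethyl-H3K9 antibody detection. HMT at 20 nM; substrate b-H3K9 500 nM; cofactor SAM 20 uM; 2 h RT reaction; compounds tested as titrations in qHTS with 15 min preincubation.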
# Sfp inh: blocks B. subtilis Sfp PPTase activity | hit rate 3.5% among 310,000 | Q9F4F7 | Potency, µM, usual class: inhibitors | Biochemical Sfp PPTase activity, qHTS | AID 1490;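 also: the enzyme is Sfp with the accession as filed and its product quenches rhodamine fluorescence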
#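 Fluorescence-quenching assay: 15 nM Sfp-PPTase preincubated 15 min at room temperature with compound, then 5 uM rhodamine-CoA and 12.5 uM BHQ-2-labelled YbbR peptide added. Fluorescence (ex 525/em 598 nm) read at start and after 30 min; difference gives rate.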
# VDR inh: vitamin D3 receptor (human) inhibition; P11473; VDR-SRC2-3 peptide fluorescence polarization, 2 h; Potency, µM, most hits filed as inhibitors; hit rate 0.93% among 400,000; AID 504847
# Target sequence (P11473 whole entry, looked up): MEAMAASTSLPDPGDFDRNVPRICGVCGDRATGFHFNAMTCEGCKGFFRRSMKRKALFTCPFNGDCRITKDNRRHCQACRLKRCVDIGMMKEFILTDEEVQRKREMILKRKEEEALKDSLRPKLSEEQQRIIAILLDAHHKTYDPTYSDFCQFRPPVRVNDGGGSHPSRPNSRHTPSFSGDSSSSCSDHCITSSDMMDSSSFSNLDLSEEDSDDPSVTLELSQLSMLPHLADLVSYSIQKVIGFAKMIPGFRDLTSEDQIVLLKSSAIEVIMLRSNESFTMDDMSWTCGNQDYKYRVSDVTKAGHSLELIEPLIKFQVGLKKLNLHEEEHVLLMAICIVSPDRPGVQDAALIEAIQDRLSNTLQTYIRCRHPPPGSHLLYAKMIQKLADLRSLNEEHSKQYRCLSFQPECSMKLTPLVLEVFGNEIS
#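 Compounds are added to VDR with labelled SRC2-3 coactivator peptide and held 2 h at room temperature. Inhibition of the VDR–peptide interaction is then read as a change in fluorescence polarization.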
# PLK1 PBD block: PLK1 (human) polo-box domain binding inhibition; Potency, µM, actives largely listed as inhibitors; Plk1 PBD binding of FITC phosphopeptide, fluorescence polarization; hit rate 2.8% among 360,000; P53350; also: series mostly up to about 57 µM; nearly all actives have a fitted effect of over 65% in size
# Mm-Cpn inhibitor: blocks the Methanococcus maripaludis chaperonin Mm-Cpn; purified Mm-Cpn ATPase, ADP Transcreener TR-FRET; Potency, µM (top dose mostly 76.9 µM), usual class: inhibitors; hit rate 0.031% among 330,000; also: nearly all actives have a fitted effect of over 80% in size
#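 Purified archaeal chaperonin (25 nM final) was preincubated with compound for 10 min at 37°C, then ATP (10 uM final) was added for 30 min at 37°C in Tris pH 7.4/KCl/MgCl2/DTT buffer. ADP was quantified by HTRF Transcreener TR-FRET.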
# Hits are given with their value; 0 = inactive; ? = inconclusive; - = no result shown; ! = not confirmed by another sample; [ ] = remark or other dose. The list is not random: actives were taken first. Their share in the collection is about 10%. Unless noted, calls follow the shape of the dose curve; as a rule, active = well fitted curve in the direction sought with a large enough effect; inconclusive = small, poorly fitted or top-dose-only effect, or another doubt; inactive = no such curve, though single readings can be large; an effect the other way counts as inactive or inconclusive.
SMILES,CCT chaperon mod,G9a inh,Sfp inh,VDR inh,PLK1 PBD block,Mm-Cpn inhibitor
C[C@H]1CC[C@H]2C(=O)N3[C@H](c4ccccc4Br)[C@@H](C)CC[C@H]3C(=O)N2[C@@H]1c1ccccc1Br,-,50µM,0,-,-,0
Cc1ccc(C(=O)C2=C(O)C(=O)N(Cc3cccnc3)C2c2ccc(N(C)C)cc2)o1 (stereo not given),0,35µM,0,0,0,0
CCc1ccc(CNC(=O)C2CCCN(S(=O)(=O)c3ccc4c(ccn4C)c3)C2)cc1 (stereo not given),-,0,-,0,-,-
Cc1ccc2nc(N(CCCN(C)C)C(=O)c3ccc(S(=O)(=O)N(C)C)cc3)sc2c1,0,?,0,0,0,0
Clc1ccccc1Cn1cccc1C1=NC(Cc2ccccc2)CO1 (stereo not given),-,0,-,0,-,-
Cc1ccc(OCC(=O)Nc2ccc(C(N)=O)cc2)cc1,0,0,0,0,0,0
O=C1C2C3C=CC(CC3)C2C(=O)N1c1ccccc1[N+](=O)[O-] (stereo not given),0,?,56µM,0,0,0
O=C(O)C1Nc2c(O)cc(Cl)c([N+](=O)[O-])c2C2C=CCC12 (stereo not given),0,2.8µM,56µM,0,3µM,0
CC(OC(=O)C1CCN(S(=O)(=O)c2ccc(C(C)(C)C)cc2)CC1)C(=O)N1CCOCC1 (stereo not given),0,18µM,-,0,0,0
COC(=O)c1ccccc1NC=C1C(=O)OC2(CCCCC2)OC1=O,0,0,0,0,4.2µM,0
CC(=O)N/C(=C\c1ccc2c(c1)OCO2)C(=O)NC(C(=O)O)c1ccccc1 (stereo not given),0,89µM,0,0,0,0
COc1ccccc1CNS(=O)(=O)c1c(C)nc2sc(C)cn2c1=O,-,0,-,0,-,-
COCCNC(=O)c1cc(Sc2ccc(F)cc2F)nc2ccccc12,-,?,-,0,-,-
CCC(C)[C@H](NC(=O)N1CC(=O)Nc2ccccc21)C(=O)NC(C)CCc1ccccc1 (stereo not given in full),0,?,0,0,0,0
CN1C(=O)c2c(sc3c2CCCC3)NC1c1ccccc1O (stereo not given),-,?,40µM,-,-,0
O=C(O)c1cc(-c2ccc(-c3c(-c4ccc5c(c4)OCO5)noc3-c3ccsc3)cc2)nc2ccccc12,0,56µM,0,?,17µM,0
Cc1cc(C(=O)O)ccc1-c1ccc(CO)o1,0,?,?,0,0,0
Cc1ccc2c(=O)cc(C(=O)Nc3sc4c(c3C(=O)NCc3ccco3)CCC4)oc2c1,-,0,-,0,-,-
O=C(Nc1ccc(Br)cc1F)c1ccc2c(c1)OCCO2,0,50µM,0,0,0,0
CC(NC(=O)Nc1ccccc1O)(C(F)(F)F)C(F)(F)F,0,0,?,0,27µM,0
COc1ccc2c(c1)O[C@@H](c1cccc(C(F)(F)F)c1)[C@H](OC(=O)Nc1cc(OC)c(OC)c(OC)c1)C2=O,-,-,0,0,-,-
CCCCNc1nc(C)nc2c1nc(-c1ccccc1)n2CC1CCCN1CC (stereo not given),-,-,0,-,-,-
COC(=O)c1cc(OC)c(OC)cc1NC(=O)CCCCCN1C(=O)CCC1=O,0,0,0,0,30µM,0
COc1ccccc1Cn1ccn(Cc2ccc(C)cc2)c(=O)c1=O,-,?,-,0,-,-
O=C(NCCN1CCCC1)c1ccc(Br)cc1,0,0[0.501 µM],0,0,0,0
SMILES,CCT chaperon mod,G9a inh,Sfp inh,VDR inh,PLK1 PBD block,Mm-Cpn inhibitor
O=C(CCCOc1ccccc1)NCCc1ccccc1,0,0,0,0,0,0
CN(CC(=O)NCc1ccc(Cl)cc1)S(=O)(=O)c1cccc2cccnc12,0,0,0,0,?,0
Cc1sc2nc(SCC(=O)Nc3c(C)n(C)n(-c4ccccc4)c3=O)n(C)c(=O)c2c1C,0,?,50µM,0,0,0
CC(=O)OC1CC[C@]2(C)C(CC(OC(C)=O)[C@@]3(C)C4=CC(=O)OC(c5ccoc5)[C@]4(C)CCC23)C1(C)C (stereo not given in full),-,0[2.33 µM],0,25µM,-,-
COc1ccc(NC(=O)CSc2nc(-c3cccs3)cc(C(F)(F)F)n2)cc1Cl,-,0,-,0,-,-
O=C(Nc1c(O)c2ccccc2oc1=O)c1ccccc1Cl,-,0,-,0,-,-
O=C(CSc1nc(-c2ccc(F)cc2)nc2c1Cc1ccccc1O2)Nc1cccc(C(=O)O)c1,0,7.9µM,0,0,11µM,0
CCC(=O)Nc1ccc(S(=O)(=O)NCc2ccco2)cc1,0,44.7µM,0,0,0,0
Nc1ccc2c(c1)OC1(CCCC1)O2,0,35µM,0,79µM,0,0
O=[N+]([O-])c1cnccc1Nc1cccc(F)c1,0,7.08µM,0,0,0,0
c1cc(-c2nsc(-c3ccncc3)n2)ccn1,0,0,44.7µM,?,18.9µM,0
CCC(C)NC(=O)C1CCC(CNS(=O)(=O)c2ccc(Cl)cc2)CC1 (stereo not given),-,0,-,0,-,-
O=C(c1ccc2c(c1)N(Cc1ccc(Cl)cc1)C(=O)c1ccccc1S2=O)N1CCC(Cc2ccccc2)CC1 (stereo not given),-,0,-,0,-,-
COc1ccc(-c2cn3nc(N4CCCC(C(=O)Nc5ccccc5OC)C4)sc3n2)cc1 (stereo not given),-,?,-,0,-,-
Cc1c(CC(=O)NCc2ccc(F)cc2)c(=O)oc2cc(O)c(Cl)cc12,-,0,-,0,-,-
CC(C)CCNC(=O)C(c1ccc(O)cc1)N(C(=O)C1COc2ccccc2O1)c1cccc(O)c1 (stereo not given),0,-,0,0,19µM,0
CCOc1ccccc1NC(=O)c1cc2c(=O)n(Cc3cccnc3)ccc2nc1C,-,0,-,0,-,-
CN(Cc1ccco1)c1ncnc2ccc(-c3ccc4c(c3)OCO4)cc12,-,0[12.7 µM],45µM,40µM!,-,0
O=C(c1ccc2c(c1)N(Cc1ccccc1F)C(=O)c1ccccc1S2=O)N1CCC(Cc2ccccc2)CC1 (stereo not given),-,0,-,0,-,-
N#C/C(=C\Nc1ccc(F)c(Cl)c1)S(=O)(=O)c1ccccn1,0,0,0,0,0,0
CC(=O)Nc1ccccc1-c1nc2ccccc2n(Cc2cccc(Br)c2)c1=O,-,?,-,0,-,-
CCCCn1c(N)c(N(CC(C)C)C(=O)C(C)SCc2nc3sc(C)c(C)c3c(=O)[nH]2)c(=O)[nH]c1=O (stereo not given),0,35µM,-,0,0,0
CSc1ccccc1C(=O)NC1CCCN(c2ccc(C(F)(F)F)cn2)C1 (stereo not given),0,8.9µM,0,0,0,0
CCNC(=S)NNC(=O)c1cc(-c2ccccc2C)nc2ccccc12,0,?,0,0,0,0
CCOC(=O)c1c(C)oc2nc(C)nc(NCC3CCN(Cc4ccc(Cl)cc4)CC3)c12,-,0,-,0,-,-
SMILES,CCT chaperon mod,G9a inh,Sfp inh,VDR inh,PLK1 PBD block,Mm-Cpn inhibitor
CCOc1ccc(S(=O)(=O)NCC(c2ccco2)S(=O)(=O)c2ccc(C)cc2)cc1 (stereo not given),-,0,-,0,-,-
CCN(CCCNC(=O)CCc1nc(-c2ccc(OC)cc2)no1)c1cccc(C)c1,0,25.1µM,0,0,0,0
Cc1cc[n+](-c2nc([O-])sc2/C=N/Nc2ccc([N+](=O)[O-])cc2)cc1,0,45µM,0,0,0,0
CC1(C)Cc2[nH]c(=S)c(C#N)cc2CO1,0,0.708µM,10µM,?,16.8µM,0
Nc1ccc(/C=C/C(=O)c2ccco2)cc1,0,0,0,?,0,0
O=C(O)[C@H]1CCCN1,-,0,45µM!,0,-,-
